Experimental findings from publication PMC7862700, “An all-to-all approach to the identification of sequence-specific readers for epigenetic DNA modifications on cytosine” are described below.

Common to all, as to assay: DAPPL (digital affinity profiling via proximity ligation, sequencing); 10 mM Tris-HCl pH 7.5, 50 mM NaCl, 1 mM DTT, 4% glycerol, room temperature, 30 min; GST-TFs on glutathione beads, 16-mer random dsDNA library, 0.1% formaldehyde crosslink after washing; high values mean tight binding
For one assay, the target named is T1, FLI1 (Homo sapiens, UniProt Q01543 1-452).
T1 sequence: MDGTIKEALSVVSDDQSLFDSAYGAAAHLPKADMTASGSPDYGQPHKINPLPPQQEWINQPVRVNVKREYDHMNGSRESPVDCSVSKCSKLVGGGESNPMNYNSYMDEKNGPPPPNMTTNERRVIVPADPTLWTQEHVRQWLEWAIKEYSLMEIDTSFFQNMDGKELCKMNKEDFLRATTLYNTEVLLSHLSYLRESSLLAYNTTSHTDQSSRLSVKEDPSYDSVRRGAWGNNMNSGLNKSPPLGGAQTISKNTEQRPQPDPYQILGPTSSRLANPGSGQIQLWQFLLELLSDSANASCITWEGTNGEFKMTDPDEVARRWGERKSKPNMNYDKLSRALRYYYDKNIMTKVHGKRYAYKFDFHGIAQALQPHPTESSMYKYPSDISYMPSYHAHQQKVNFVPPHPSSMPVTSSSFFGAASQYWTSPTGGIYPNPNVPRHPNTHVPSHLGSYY
The settings on record: protein: recombinant; tags: N-terminal GST; dsDNA, one strand shown. Put shortly:
(§1)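 Human transcription factors fused to GST were expressed in yeast, captured on glutathione beads, given DNA barcodes and pooled with a GST-only negative control. Pools were incubated with 200 nmole of a 16-mer random double-stranded DNA library in Tris/NaCl/DTT/glycerol buffer at room temperature for 30 min. They were then washed, crosslinked with 0.1% formaldehyde, proximity-ligated (BsaI/T4 ligase, 1 h, 37 °C), PCR-amplified and sequenced on an Illumina NextSeq500. Binding signal is each 6-mer's read frequency for a factor divided by its frequency for the GST control.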

The target of the next assay is T2, ETV3L (Homo sapiens, UniProt Q6ZN32 1-361).
T2 sequence: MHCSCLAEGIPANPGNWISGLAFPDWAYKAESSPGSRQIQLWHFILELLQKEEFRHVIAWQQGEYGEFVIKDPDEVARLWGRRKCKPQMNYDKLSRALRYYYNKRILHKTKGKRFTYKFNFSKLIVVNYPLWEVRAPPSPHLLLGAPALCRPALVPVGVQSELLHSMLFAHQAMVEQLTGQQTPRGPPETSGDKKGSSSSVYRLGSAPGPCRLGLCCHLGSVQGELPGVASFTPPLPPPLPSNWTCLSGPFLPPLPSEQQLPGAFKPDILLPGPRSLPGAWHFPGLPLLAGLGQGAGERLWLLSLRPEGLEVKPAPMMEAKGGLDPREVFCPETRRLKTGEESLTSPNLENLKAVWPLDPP
The settings on record: protein: recombinant; tags: N-terminal GST; dsDNA, one strand shown. A digest of the protocol:
as §1

The target of another assay is T3, GABPA (Homo sapiens, UniProt Q06546 1-454).
T3 sequence: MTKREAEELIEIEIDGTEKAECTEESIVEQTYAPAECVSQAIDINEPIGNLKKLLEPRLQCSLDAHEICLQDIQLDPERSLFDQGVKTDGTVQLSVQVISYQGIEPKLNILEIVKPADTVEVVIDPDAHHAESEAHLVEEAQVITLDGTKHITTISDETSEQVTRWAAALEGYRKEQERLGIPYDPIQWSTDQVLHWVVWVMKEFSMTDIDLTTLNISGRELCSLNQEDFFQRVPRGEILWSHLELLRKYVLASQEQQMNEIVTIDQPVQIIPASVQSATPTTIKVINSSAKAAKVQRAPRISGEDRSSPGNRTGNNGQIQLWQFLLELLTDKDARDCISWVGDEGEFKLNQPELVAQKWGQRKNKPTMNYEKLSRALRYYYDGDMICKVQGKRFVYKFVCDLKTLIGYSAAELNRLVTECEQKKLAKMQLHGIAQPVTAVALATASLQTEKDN
The settings on record: protein: recombinant; tags: N-terminal GST; dsDNA, one strand shown. Put shortly: as §1

The target of another assay is SPIB (Homo sapiens, UniProt Q01892 1-262). The settings on record: protein: recombinant; tags: N-terminal GST; dsDNA, one strand shown. A digest of the protocol: as §1
A further assay addresses T4, ELK3 (Homo sapiens, UniProt P41970 1-407).
T4 sequence: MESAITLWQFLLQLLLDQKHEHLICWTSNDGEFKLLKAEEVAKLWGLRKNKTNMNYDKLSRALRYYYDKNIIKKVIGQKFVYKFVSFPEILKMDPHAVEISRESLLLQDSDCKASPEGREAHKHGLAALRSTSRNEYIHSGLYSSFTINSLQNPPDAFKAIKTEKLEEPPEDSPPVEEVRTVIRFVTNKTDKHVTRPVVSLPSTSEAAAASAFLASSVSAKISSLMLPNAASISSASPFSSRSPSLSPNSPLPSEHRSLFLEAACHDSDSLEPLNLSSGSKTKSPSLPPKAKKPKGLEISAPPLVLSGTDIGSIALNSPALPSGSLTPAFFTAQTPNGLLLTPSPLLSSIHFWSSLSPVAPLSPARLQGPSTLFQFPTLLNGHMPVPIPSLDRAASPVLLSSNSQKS
The settings on record: protein: recombinant; tags: N-terminal GST; dsDNA, one strand shown. Put shortly:
as §1

The target in a further assay is HSF1 (Homo sapiens, UniProt Q00613 1-529). The settings on record: protein: recombinant; tags: N-terminal GST; chain copies: 3; dsDNA, one strand shown. A digest of the protocol:
as §1

The next assay addresses ELF1 (Homo sapiens, UniProt P32519 1-619). The settings on record: protein: recombinant; tags: N-terminal GST; dsDNA, one strand shown. A digest of the protocol: as §1
The target in a further assay is T5, ERF (Homo sapiens, UniProt P50548 1-548).
T5 sequence: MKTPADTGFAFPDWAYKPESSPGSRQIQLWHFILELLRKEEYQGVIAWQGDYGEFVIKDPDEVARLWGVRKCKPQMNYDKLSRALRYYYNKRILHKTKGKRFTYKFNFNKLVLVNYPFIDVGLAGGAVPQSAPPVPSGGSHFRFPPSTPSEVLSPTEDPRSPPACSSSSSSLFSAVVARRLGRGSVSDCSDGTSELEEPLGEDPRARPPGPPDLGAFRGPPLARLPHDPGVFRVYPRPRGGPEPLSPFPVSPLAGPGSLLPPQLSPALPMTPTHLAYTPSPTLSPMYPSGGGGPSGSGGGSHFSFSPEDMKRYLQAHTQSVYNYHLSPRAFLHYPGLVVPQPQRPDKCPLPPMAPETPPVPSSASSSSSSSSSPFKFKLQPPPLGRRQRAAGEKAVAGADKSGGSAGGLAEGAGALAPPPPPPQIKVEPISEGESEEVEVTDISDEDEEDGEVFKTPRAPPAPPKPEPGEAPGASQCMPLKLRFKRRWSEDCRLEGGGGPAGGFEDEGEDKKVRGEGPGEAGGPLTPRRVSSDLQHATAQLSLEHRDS
The settings on record: protein: recombinant; tags: N-terminal GST; dsDNA, one strand shown. Put shortly: as §1

For a further assay, the target named is T6, ETV7 (Homo sapiens, UniProt Q9Y603 1-341).
T6 sequence: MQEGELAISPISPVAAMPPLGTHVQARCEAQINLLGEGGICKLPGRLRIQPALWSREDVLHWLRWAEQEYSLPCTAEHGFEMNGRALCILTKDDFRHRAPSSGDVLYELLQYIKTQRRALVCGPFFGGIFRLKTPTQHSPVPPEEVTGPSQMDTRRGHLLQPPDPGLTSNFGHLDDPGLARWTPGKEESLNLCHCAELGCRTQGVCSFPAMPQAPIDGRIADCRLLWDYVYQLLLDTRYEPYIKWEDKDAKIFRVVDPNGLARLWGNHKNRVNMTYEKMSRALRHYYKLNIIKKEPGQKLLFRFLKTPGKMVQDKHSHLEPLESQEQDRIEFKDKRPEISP
The settings on record: protein: recombinant; tags: N-terminal GST; dsDNA, one strand shown. A digest of the protocol: as §1

Chain of HSF1 (Q00613 whole entry): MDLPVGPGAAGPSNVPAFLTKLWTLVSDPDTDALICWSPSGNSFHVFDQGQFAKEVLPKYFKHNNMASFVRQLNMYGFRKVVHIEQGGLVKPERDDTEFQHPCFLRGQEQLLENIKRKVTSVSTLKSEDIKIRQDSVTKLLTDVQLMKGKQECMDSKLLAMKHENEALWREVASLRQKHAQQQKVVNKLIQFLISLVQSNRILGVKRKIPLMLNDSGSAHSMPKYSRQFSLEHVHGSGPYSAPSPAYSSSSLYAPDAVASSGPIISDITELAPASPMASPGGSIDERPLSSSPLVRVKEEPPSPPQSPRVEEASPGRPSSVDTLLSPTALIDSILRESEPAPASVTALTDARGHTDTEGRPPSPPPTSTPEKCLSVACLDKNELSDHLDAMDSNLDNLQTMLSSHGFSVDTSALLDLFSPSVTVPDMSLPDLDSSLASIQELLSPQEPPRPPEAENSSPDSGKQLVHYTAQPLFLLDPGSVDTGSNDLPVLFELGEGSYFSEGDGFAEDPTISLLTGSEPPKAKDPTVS
Chain of SPIB (Q01892 whole entry): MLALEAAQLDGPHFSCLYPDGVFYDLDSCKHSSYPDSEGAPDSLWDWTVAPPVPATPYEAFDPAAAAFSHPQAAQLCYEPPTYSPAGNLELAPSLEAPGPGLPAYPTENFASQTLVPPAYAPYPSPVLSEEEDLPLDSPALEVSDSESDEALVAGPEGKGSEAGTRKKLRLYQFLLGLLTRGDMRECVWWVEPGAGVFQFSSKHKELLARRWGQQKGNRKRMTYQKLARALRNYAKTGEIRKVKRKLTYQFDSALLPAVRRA
Chain of ELF1 (P32519 whole entry): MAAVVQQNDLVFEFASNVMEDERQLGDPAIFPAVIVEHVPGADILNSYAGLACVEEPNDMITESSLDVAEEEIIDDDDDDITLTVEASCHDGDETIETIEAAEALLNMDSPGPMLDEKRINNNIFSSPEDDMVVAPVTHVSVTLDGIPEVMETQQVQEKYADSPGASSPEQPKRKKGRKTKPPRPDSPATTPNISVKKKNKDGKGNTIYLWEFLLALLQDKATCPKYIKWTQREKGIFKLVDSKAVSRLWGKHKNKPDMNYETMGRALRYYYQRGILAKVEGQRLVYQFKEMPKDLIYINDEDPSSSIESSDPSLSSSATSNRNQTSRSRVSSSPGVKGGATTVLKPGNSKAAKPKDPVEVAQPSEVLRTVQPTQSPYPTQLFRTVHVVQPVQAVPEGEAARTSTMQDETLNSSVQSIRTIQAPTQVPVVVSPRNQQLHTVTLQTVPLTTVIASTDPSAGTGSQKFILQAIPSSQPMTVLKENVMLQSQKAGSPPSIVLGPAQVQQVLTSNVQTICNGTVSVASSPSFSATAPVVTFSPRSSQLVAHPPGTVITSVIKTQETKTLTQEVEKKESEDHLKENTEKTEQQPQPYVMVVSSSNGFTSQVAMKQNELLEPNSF

Consider GTGACT, for which the binding signal with FLI1 is 1.02 fold enrichment (6-mer frequency, TF over GST control); with ETV3L, 1.01 fold enrichment (6-mer frequency, TF over GST control).

As to GACTCA, the binding signal is 1.06 fold enrichment (6-mer frequency, TF over GST control) in the assay with FLI1; 1.02 fold enrichment (6-mer frequency, TF over GST control) in the assay with GABPA; 1.09 fold enrichment (6-mer frequency, TF over GST control) in the assay with SPIB; 1.04 fold enrichment (6-mer frequency, TF over GST control) with ELK3.

With GAGAAA, in the assay with HSF1, the binding signal is 1.49 fold enrichment (6-mer frequency, TF over GST control).

Consider ACAAAG, for which the binding signal in the assay with FLI1 was 1.04 fold enrichment (6-mer frequency, TF over GST control); in the assay with GABPA, 1.03 fold enrichment (6-mer frequency, TF over GST control); with ELF1 it was 1.02 fold enrichment (6-mer frequency, TF over GST control); in the assay with ELK3 it was 1.04 fold enrichment (6-mer frequency, TF over GST control); with ERF it was 1.01 fold enrichment (6-mer frequency, TF over GST control); with ETV7 it was 1.01 fold enrichment (6-mer frequency, TF over GST control).

As for CATAGA, the binding signal with HSF1 was 1.15 fold enrichment (6-mer frequency, TF over GST control).
